# Source: PubChem BioAssay AID624246 (National Center for Advancing Translational Sciences (NCATS), 2012)
# Among all 370,000 compounds or so, about 100 (0.027%) were called active. The list comes from a sample in which actives are over-represented; it also holds similar structures and randomly drawn compounds. A number with no mark means an inactive call. Calls come from the whole dose curve; as a rule, active = well fitted inhibition curve with a large enough effect in the polarisation, with a control signal flat; inconclusive = small, poorly fitted or top-dose-only effect, or effect the other way, or a change in a side signal; inactive = no such curve, though single readings can be large or run the other way; the % refers to the polarisation.
# Molecular target: Transcriptional regulator ERG (Homo sapiens) (UniProt P11308)
# Sequence (P11308 whole entry, looked up): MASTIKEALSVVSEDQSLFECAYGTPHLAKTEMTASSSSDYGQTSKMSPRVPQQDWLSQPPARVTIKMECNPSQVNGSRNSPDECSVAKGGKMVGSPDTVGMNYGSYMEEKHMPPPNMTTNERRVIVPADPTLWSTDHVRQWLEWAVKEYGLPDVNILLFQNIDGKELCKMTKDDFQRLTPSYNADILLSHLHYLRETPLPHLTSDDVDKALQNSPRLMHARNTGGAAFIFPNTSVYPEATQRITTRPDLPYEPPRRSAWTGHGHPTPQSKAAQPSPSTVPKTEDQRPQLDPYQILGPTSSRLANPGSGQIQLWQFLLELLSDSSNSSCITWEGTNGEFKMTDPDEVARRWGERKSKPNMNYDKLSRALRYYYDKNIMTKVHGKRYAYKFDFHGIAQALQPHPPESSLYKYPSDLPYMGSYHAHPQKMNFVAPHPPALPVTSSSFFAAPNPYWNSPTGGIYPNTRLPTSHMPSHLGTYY
# Assay: qHTS for Small Molecule Inhibitors of the ERG Ets/DNA interaction; for FP activity, negative = inhibition: % of control where 0% means no effect
# Details: fluorescence polarization, His-ERG Ets domain / labelled DNA; series mostly up to 76.9 µM; FP activity, negative = inhibition: at the top concentration
# Description: The Ets family of proteins is a family of ~30 conserved transcription factors defined by the presence of an ~85 amino acid domain referred to as the Ets domain, which mediates sequence-specific DNA binding to a core DNA element GGAA/T.The Ets family member ERG has been linked to several neoplasms. […] More extensive studies of the effects of over-expression of ERG in prostate cells have recently been carried out and have shown that over-expression of ERG results in increased invasion. […] We will carry out a high throughout screen to identify inhibitors of the interaction between ERG and DNA using a fluorescence polarization (FP) assay with a His-tagged ERG Ets domain and fluorescently-labeled DNA probes to develop small molecule inhibitors of this interaction as probes to test this hypothesis and lay the groundwork for the development of targeted therapies against ERG. NIH Molecular Libraries Probe Production Network [MLPCN] NIH Chemical Genomics Center [NCGC] Grant: NS066464 PI Name: John Bushweller, University of Virgina
# 1.5 ul of protein solution (1 uM ERG domain in 300mM KCl, 50mM Tris-HCl, 1mM EDTA, 1mM DTT, pH 7.5); 20 nl Control plate and compound library plate; 1.5 ul mixture of 5 nM Fluorescein-DNA and 100nM Texas-615-DNA solution in same buffer as above solution; measure fluorescence polarization sequentially for fluorescein (Excitation = 480 nm, Emission = 535s, 535p nm) and Texas red (Excitation = 555 nm, Emission = 632s, 632p nm).
# Potency is the fitted concentration of half-maximal effect.
Structure (SMILES),"FP activity, negative = inhibition",Potency
N#Cc1ccc(-c2cccs2)nc1SCc1ccc(Br)cc1,12.1%,–
O=C(CSc1n[nH]c(-c2ccccc2)n1)N1CCCCC1,8.6%,–
CCCCNC(=O)CSc1nc2cc3c(cc2c(=O)n1CCCCCC(=O)NCc1ccc2c(c1)OCO2)OCO3,-12.3%,–
O=C(Nc1ccccc1F)C(c1ccccc1)N1Cc2ccccc2C1=O (stereo not drawn),-0.37%,–
Cc1nnc(NC(=O)CSc2nc3c([nH]c4ccccc43)c(=O)n2-c2cccc(Cl)c2)s1,-4.44%,–
CC(=O)c1nn(-c2ccc(OC(F)(F)F)cc2)nc1Nc1ccccc1,-1.16%,–
Cc1ccc(CNC(=O)CSc2c3c(nc4cc(Cl)ccc24)CCCC3)cc1,-0.34%,–
CCCN1C(=O)C(O)(CC(=O)c2ccc(CC)cc2)c2cc(Br)ccc21 (stereo not drawn),6.2%,–
COc1ccc(N2CCN(c3nc(-c4ccccc4F)nc4ccccc34)CC2)cc1,-3%,–
COc1ccc(C)cc1NC(=O)COCc1cc(-c2cccs2)on1,8%,–
COc1ccc(C(=O)NCC(c2ccc(N(C)C)cc2)N2CCc3ccccc32)c(OC)c1 (stereo not drawn),2.3%,–
CN(C(=O)c1ccc2c(c1)N(Cc1cccc(Cl)c1)C(=O)c1ccccc1S2=O)C1CCCCC1 (stereo not drawn),-4.59%,–
COc1ccc(NC(C)=O)cc1NC(=O)CN1CCN(c2ccc(F)cc2)CC1,2.77%,–
O=C(CSc1oc(-c2ccco2)nc1S(=O)(=O)c1ccccc1)c1ccc(Cl)cc1,-11.3%,–
Cc1ccc(C)c(N2CCN(CCCNC(=O)Nc3ccc(Cl)cc3)CC2)c1,1.63%,–
CCOc1ccc(OCC)c(NC(=O)CN(c2ccc(C)cc2)S(=O)(=O)c2c(C)n[nH]c2C)c1,0.183%,–
CC(C)c1ccc(NC(=O)C2CCN(c3nc(-c4ccc(C(C)C)cc4)no3)CC2)cc1,2.37%,–
CCOC(=O)c1scc(-c2ccccc2)c1S(=O)(=O)Nc1ccccc1F,3.67%,–
CCOC(=O)c1sc(NC(=O)/C=C/c2ccc(C(C)C)cc2)c(C(=O)OCC)c1C,-7.51%,–
COc1ncnc2c1N=C1CC(C)(C)CC(N)=C1S2,–,35.5 µM (active)
CCOc1ccc(NC(=O)c2c(NCc3cccc(OC)c3OC)sc3c2CCC3)cc1,-10.3%,–
COc1ccccc1NC(=O)CN1C(=O)c2ccccc2Sc2ccc(C(=O)N3CCCC3)cc21,-2.51%,–
CCOC(=O)c1ccccc1NC(=O)c1nn(-c2ccc(OC)c(Cl)c2)c(=O)c2c1c1ccccc1n2C,-3.65%,–
CCOc1ccc(C2C(=O)N(C3CCCCC3)CC(=O)N2CCC2=CCCCC2)cc1OC (stereo not drawn),-1.03%,–

Structure (SMILES),"FP activity, negative = inhibition",Potency
Cc1c(CNC2CCCCC2)c(C(=O)O)c(C)n1Cc1cccc(Cl)c1,-2.9%,–
COc1ccc(CCNC(=O)c2ccc(-n3c(C)cc4c3CCCC4)cc2)cc1OC,-3.33%,–
Cc1ccccc1OCCSc1nc2ccc(NC(=O)c3ccco3)cc2s1,-2.16%,–
CCOc1cc(C2c3c(-c4ccc(Br)cc4)n[nH]c3C(=O)N2c2ccc(Cl)cc2)ccc1O (stereo not drawn),12%,–
CCOc1ccc(CNC(=O)c2cccc(Nc3nc4ccccc4n4nnnc34)c2)cc1OC,-1.27%,–
COc1cccc2c1C(=O)c1c(O)c3c(c(O)c1C2=O)CC(O)(C(C)=NNC(=O)c1ccc(Cl)c(Cl)c1)CC3OC1CC(N)C(O)C(C)O1 (stereo not drawn),–,2.51 µM (active)
COc1cccc(-c2nc(CS(=O)(=O)CC(=O)N3CCN(c4cc(C)ccc4C)CC3)c(C)o2)c1,12.5%,–
Cc1ccccc1CNC(=O)C1CCCN(S(=O)(=O)N(C)c2ccc(F)cc2)C1 (stereo not drawn),-3.29%,–
COc1cccc(N=C2SC(C(=O)Nc3cccc(Cl)c3)CC(=O)N2C)c1 (stereo not drawn),-5.94%,–
CCOC(=O)c1cc2c(=O)n3ccccc3nc2n(CCCOC)c1=NC(=O)C(C)(C)Oc1ccc(Cl)cc1,-23.1%,–
CC(C)c1ccc(OCC(=O)N(Cc2ccc(N(C)C)cc2)C2CCS(=O)(=O)C2)cc1 (stereo not drawn),-0.0046%,–
COc1ccc(NC(=O)CSC2=Nc3ccccc3C3=NC(CC(=O)NCc4ccccc4OC)C(=O)N23)cc1Cl (stereo not drawn),-0.573%,–
CC1Cc2cc(S(=O)(=O)CCC(=O)Nc3ccc(F)c(Cl)c3)ccc2N1C(=O)C1CC1 (stereo not drawn),0.16%,–
O=C1Cc2cc(S(=O)(=O)Nc3ccc(OC(F)(F)F)cc3)cc3c2N1CCC3,10%,–
Cc1nc(SCC(=O)Nc2ccc(C(=O)O)cc2)n[nH]1,3.12%,–
O=C(Nc1ccc2nc(SCCOc3ccccc3Cl)sc2c1)c1ccco1,-0.316%,–
CCc1ccc(NS(=O)(=O)c2ccc3[nH]cc(C(=O)NCCc4cccc(C)c4)c(=O)c3c2)cc1,-8.63%,–
Cc1ccc(C)c(Oc2c(C(F)(F)F)oc3c(CN4CCN(C)CC4)c(O)ccc3c2=O)c1,1.61%,–
CC(=O)Nc1ccc(NC(=O)c2cc3sccc3n2Cc2ccc(F)cc2)cc1,2.87%,–
Cc1cc(C)cc(OCC(=O)Nc2cc(NC(=O)COc3cc(C)cc(C)c3)cc(C(=O)O)c2)c1,1.28%,–
Cc1ccc(C(=O)CC2(O)C(=O)N(CCc3ccccc3)c3ccc(Br)cc32)cc1 (stereo not drawn),-0.549%,–
O=C(NCc1ccccc1Cl)C1=Cc2cc(Br)ccc2OC1,3.13%,–
CCc1ccccc1N(C)C(=O)C1CCCN(c2ncnc3onc(-c4ccc(F)cc4)c23)C1 (stereo not drawn),-3.47%,–
COc1ccccc1CNC(=O)c1ccccc1NC(=O)c1nsc2ccccc12,0.107%,–
